Structures can show the parent of a compound that is named as a salt. ± gives the standard deviation of the averaged measurements.

In assay [1] the test system is MDA-MB-231. Briefly: cell viability relative to vehicle unstimulated control (fraction); higher = more viable cells. The settings on record: pre-treatment time: 18 h then 24 h IFNg/TNF.
The subject of assay [2] is MDA-MB-231. Briefly: kynurenine production, fold change vs DMSO IFNg/TNF control; higher = more kynurenine produced (less inhibition). The following applies: pre-treatment time: 18 h then 24 h IFNg/TNF. Put shortly: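 After trichloroacetic acid and p-dimethylaminobenzaldehyde treatment, supernatants were read at 492 nm, with 0–100 μM standards. These came from MDA-MB-231 cells (7 × 10^4/well, 96-well plates) pre-treated 18 h with natural products in 0.1% DMSO and then exposed 24 h to IFNγ (1 U/ml) and TNF (6.25 ng/ml) at 37°C. Values for kynurenine production are fold changes over same-plate cytokine-stimulated vehicle wells, averaged over duplicate plates in the first screening round.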
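Wherever cell viability relative to vehicle unstimulated control is given: viability of the cells left after supernatant collection, read with Deep Blue dye added for 4 h, as absorbance at 570 nm minus 600 nm.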

With `CN1[C@@H]2CC[C@H]1C[C@@H](OC(=O)C(CO)c1ccccc1)C2` (stereo partly drawn) [Atropine sulfate] (compound dose: 10 uM), the cell viability with MDA-MB-231 [1] is 0.996 ± 0.016. In the assay on MDA-MB-231 [2], the kynurenine production stood at 0.795 ± 0.044.

As to `C[C@]1(C(=O)O)CCC[C@]2(C)c3cc(O)ccc3CC[C@@H]12` [Podocarpic acid] (compound dose: 10 uM), the cell viability in the assay on MDA-MB-231 [1] stood at 0.946 ± 0.07. Also, in the assay with MDA-MB-231 [2], the kynurenine production worked out at 0.852 ± 0.12.

As to `C=C1[C@@H]2CC[C@H]3[C@]4(C)C[C@H](O[C@@H]5O[C@H](CO)[C@@H](OS(=O)(=O)O)[C@H](OS(=O)(=O)O)[C@H]5OC(=O)CC(C)C)CC(C(=O)O)(C(=O)O)[C@H]4CC[C@]3(C2)[C@H]1O` [Carboxyatractyloside (dipotassium)] (compound dose: 10 uM), in the assay on MDA-MB-231 [1], the cell viability was 1.03 ± 0.071. Further, the kynurenine production in the assay with MDA-MB-231 [2] came out at 0.825 ± 0.43.

`C/C=C(/C)C(=O)O[C@H]1C(C)=C[C@]23C(=O)[C@@H](C=C(C)[C@@H](O)[C@]12O)[C@H]1[C@@H](C[C@H]3C)C1(C)C` [20-Deoxyingenol 3-angelate] (compound dose: 10 uM): the cell viability in the assay on MDA-MB-231 [1] amounted to 1.04 ± 0.05. The kynurenine production in the assay with MDA-MB-231 [2] was 0.8582 ± 0.0053.

On to `C[C@@H]1CC[C@@]2(OC1)O[C@H]1[C@@H](O)[C@H]3[C@@H]4CC[C@H]5C[C@@H](O[C@@H]6O[C@H](CO)[C@H](O[C@@H]7O[C@H](CO)[C@@H](O)[C@H](O[C@@H]8OC[C@@H](O)[C@H](O)[C@H]8O)[C@H]7O[C@@H]7O[C@H](CO)[C@H](O)[C@H](O[C@@H]8O[C@H](CO)[C@@H](O)[C@H](O)[C@H]8O)[C@H]7O)[C@H](O)[C@H]6O)[C@H](O)C[C@]5(C)[C@H]4CC[C@]3(C)[C@H]1[C@@H]2C` [Digitonin] (compound dose: 10 uM), for which, in the assay on MDA-MB-231 [1], the cell viability is 0.694 ± 0.021. Also, the kynurenine production in the assay on MDA-MB-231 [2] stood at 0.617 ± 0.019.

Take `O=C([O-])c1ccc[n+]([C@@H]2O[C@H](CO)[C@@H](O)[C@H]2O)c1` [Nicotinic acid riboside] (compound dose: 10 uM): the cell viability in the assay with MDA-MB-231 [1] was 0.784 ± 0.36. In addition, the kynurenine production with MDA-MB-231 [2] came out at 0.364 ± 0.35.

For the compound `CC(C)[C@]12O[C@H]1[C@@H]1O[C@]13[C@]1(O[C@H]1C[C@H]1C4=C(CC[C@@]13C)C(=O)OC4)[C@@H]2O` [Triptolide] (compound dose: 10 uM), the cell viability in the assay on MDA-MB-231 [1] was found to be 0.64 ± 0.034. Further, in the assay with MDA-MB-231 [2], the kynurenine production is 0.152 ± 0.021.

In the case of `CC(C)(O)/C=C/C(=O)[C@](C)(O)[C@H]1[C@H](O)C[C@@]2(C)[C@@H]3CC=C4[C@@H](C[C@H](O)C(=O)C4(C)C)[C@]3(C)C(=O)C[C@]12C` [Cucurbitacin D] (compound dose: 10 uM), in the assay on MDA-MB-231 [1], the cell viability came to 0.55 ± 0.022. The kynurenine production with MDA-MB-231 [2] was 0.326 ± 0.083.

For the compound `CC(C)=CCC[C@](C)(O)[C@H]1CC[C@]2(C)[C@@H]1[C@H](O)C[C@@H]1[C@@]3(C)CC[C@H](O)C(C)(C)[C@@H]3[C@@H](O[C@@H]3O[C@H](CO)[C@@H](O)[C@H](O)[C@H]3O)C[C@]12C` [Ginsenoside Rh1] (compound dose: 10 uM), the cell viability in the assay with MDA-MB-231 [1] turned out to be 0.999 ± 0.025. Also, the kynurenine production with MDA-MB-231 [2] came to 0.852 ± 0.15.

`CN1C2CCC1CC(O)C2` (stereo not drawn) [Tropine] (compound dose: 10 uM): the cell viability in the assay with MDA-MB-231 [1] came to 0.938 ± 0.13. In addition, in the assay with MDA-MB-231 [2], the kynurenine production was 0.902 ± 0.2.

Regarding `CC(=O)O[C@H]1[C@H]2[C@@H](OC(=O)Cc3ccccc3)[C@@H](C)C[C@]2(OC(C)=O)C(=O)/C(C)=C/[C@@H]2[C@H](CC[C@@]13CO3)C2(C)C` [Euphorbiasteroid] (compound dose: 10 uM), in the assay with MDA-MB-231 [1], the cell viability stood at 0.981 ± 0.059. In addition, in the assay on MDA-MB-231 [2], the kynurenine production stood at 0.997 ± 0.02.

On to `CC(=O)OC12COC1CC(O)C1(C)C(=O)C(O)C3=C(C)C(O)CC(O)(C(OC(=O)c4ccccc4)C21)C3(C)C` (stereo not drawn) [10-Deacetylbaccatin III] (compound dose: 10 uM), for which the cell viability in the assay on MDA-MB-231 [1] was 0.999 ± 0.017. The kynurenine production in the assay on MDA-MB-231 [2] stood at 0.849 ± 0.18.

As for `C[C@@]12C[C@@H](c3ccoc3)OC(=O)[C@@H]1CC[C@]1(C)[C@H]2[C@@H]2C=C[C@@]1(O)C(=O)O2` [Columbin] (compound dose: 10 uM), in the assay on MDA-MB-231 [1], the cell viability was 0.9915 ± 0.0091. For the same compound, the kynurenine production with MDA-MB-231 [2] was 0.882 ± 0.2.

For `CN1[C@@H]2CC[C@H]1C[C@@H](OC(=O)[C@H](CO)c1ccccc1)C2` [Hyoscyamine hydrobromide] (compound dose: 10 uM), the cell viability in the assay on MDA-MB-231 [1] is 1.03 ± 0.024. Also, the kynurenine production in the assay with MDA-MB-231 [2] is 0.743 ± 0.061.

On to `C=C(CO)C(=O)O[C@H]1CC(=C)[C@@H]2C[C@H](O)C(=C)[C@@H]2[C@H]2OC(=O)C(=C)[C@@H]21` [Cynaropicrin] (compound dose: 10 uM), for which, in the assay on MDA-MB-231 [1], the cell viability came to 0.69 ± 0.16. Also, in the assay with MDA-MB-231 [2], the kynurenine production was 0.0672 ± 0.056.

As to `C=C[C@@H]1C2=CCOC(=O)C2=CO[C@H]1O[C@@H]1O[C@H](CO)[C@@H](O)[C@H](O)[C@H]1O` [Gentiopicroside] (compound dose: 10 uM), the cell viability with MDA-MB-231 [1] was determined as 0.981 ± 0.0079. In addition, the kynurenine production in the assay on MDA-MB-231 [2] is 0.904 ± 0.09.

For the compound `COc1cc2c(cc1OC)-c1c(OC)c(OC)cc3c1[C@H](C2)N(C)CC3` [(S)-Glaucine (commercial standard)], the cell viability in the assay with MDA-MB-231 [1] is 1.07 ± 0.065. Further, in the assay with MDA-MB-231 [2], the kynurenine production was 0.852 ± 0.067.

Take `C[C@@H]1CC[C@H]2[C@@H](C)C(=O)O[C@@H]3O[C@@]4(C)CC[C@@H]1[C@]32OO4` [Artemisinin] (compound dose: 10 uM): the cell viability in the assay on MDA-MB-231 [1] was 1.06 ± 0.079. Moreover, in the assay on MDA-MB-231 [2], the kynurenine production came out at 0.581 ± 0.11.

Turning to `CN1[C@@H]2CC[C@H]1C[C@H](O)C2` [Pseudotropine] (compound dose: 10 uM), in the assay on MDA-MB-231 [1], the cell viability was found to be 1.052 ± 0.0024. Also, in the assay with MDA-MB-231 [2], the kynurenine production is 1.14 ± 0.4.

Values taken from the supplement of paper PMC13094657.
